# Measured values reported in the supplement of paper PMC12636033.
# ± gives the standard deviation of the averaged measurements. Over roughly 33,000 sequences, “E-score (rank enrichment, -0.5 to 0.5)” has its median near -0.0043; the highest 2% begin near 0.24. The sample as a whole holds a higher share of the highest values than the screen did.
# Test system: 2Sp-muMax20 (muMax20 with two 2,6-bis(methyl)pyridine Cys staples)
# Assay: PBM 8-mer E-score (E-score (rank enrichment, -0.5 to 0.5)); higher = stronger preferential binding
# Description: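 Protein binding microarray (universal PBM chip covering all 10-mers in fixed probe flanks) with chemically synthesized human Max(13-93) bHLH-LZ analogs (not full-length Max) bearing noncanonical residues (hArg, Tha, Aib, Nle at 65) and aromatic Cys staples. Read-out per 8-mer (and its reverse complement): E-score (rank-based enrichment, -0.5 to 0.5) and Z-score of median probe intensity.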
row,Sequence,PBM 8-mer E-score
1,GTTGATTA,0.25 ± 0.057
2,ACCGCCCT,-0.0858 ± 0.06
3,CATGATAC,0.253 ± 0.048
4,CCCTATCC,-0.0867 ± 0.098
5,GAAAATGC,0.127 ± 0.028
6,AATGCATG,0.233 ± 0.038
7,ATATGGGA,0.136 ± 0.11
8,ACCCTCGT,0.00159 ± 0.081
9,ATACAAAT,0.216 ± 0.0091
10,ACATATGC,0.0823 ± 0.085
11,ATCACATA,0.187 ± 0.0085
12,ATTCGACA,-0.0611 ± 0.091
13,AATCTATA,0.147 ± 0.091
14,ATAAAGCG,0.0648 ± 0.005
15,AAGCCATT,-0.0452 ± 0.016
16,CCCGTGAC,-0.0332 ± 0.029
17,CCCACCCA,0.364 ± 0.023
18,GCGAGGGA,0.0348 ± 0.068
19,ATCATGAA,0.144 ± 0.037
20,AGATATGG,0.168 ± 0.027
21,ATTAATAA,0.224 ± 0.12
22,ATATATCA,0.212 ± 0.014
23,ACCACATC,-0.0798 ± 0.011
24,AGCATGTG,0.223 ± 0.016
25,GCCAGAAA,0.0632 ± 0.035

row,Sequence,PBM 8-mer E-score
1,AAAAAGCT,0.282 ± 0.011
2,ACGAGGTC,0.0484 ± 0.023
3,CTGGTGTA,-0.00226 ± 0.005
4,GCGAGGTA,-0.144 ± 0.19
5,ATATTGAA,0.0994 ± 0.059
6,CCCGTGCG,-0.119 ± 0.06
7,ACATACAG,0.191 ± 0.11
8,ATCTAAGA,-0.0722 ± 0.047
9,AGAGCACG,0.134 ± 0.077
10,CATTTAAA,0.239 ± 0.026
11,CTTTCGGA,-0.125 ± 0.009
12,CTAATGTA,0.0902 ± 0.11
13,GGCCTAGA,-0.101 ± 0.039
14,GCCCGGGC,-0.296 ± 0.055
15,AGCCGGTG,-0.254 ± 0.045
16,CATATTAG,0.222 ± 0.025
17,GCATAATA,0.2429 ± 0.0015
18,AATGAATA,0.259 ± 0.064
19,TAGCCCAA,0.0851 ± 0.013
20,ACGTGGAC,0.208 ± 0.053
21,ACACGTGG,0.3868 ± 0.00064
22,ACGTGTTA,0.352 ± 0.0043
23,ACGTGCAT,0.195 ± 0.096
24,AGGTCTCC,-0.0447 ± 0.033
25,CATTCGAC,-0.0616 ± 0.11

row,Sequence,PBM 8-mer E-score
1,ACCAAGGG,-0.132 ± 0.035
2,CAGTCTAG,-0.117 ± 0.05
3,CTCAAACA,-0.00491 ± 0.013
4,GATACAAA,0.084 ± 0.0085
5,AAATCCCT,-0.0147 ± 0.019
6,ATCTTAAT,0.165 ± 0.044
7,AAAAGCTG,0.272 ± 0.0057
8,ATAAATAC,0.264 ± 0.019
9,CAATAAAA,0.294 ± 0.052
10,AATTGGGC,0.183 ± 0.034
11,CAATAATA,0.247 ± 0.045
12,TATGCGCA,0.267 ± 0.026
13,GTTATAGA,0.175 ± 0.05
14,ATACTACA,0.258 ± 0.033
15,GAAACATA,0.254 ± 0.015
16,TGACCTAA,0.00115 ± 0.0031
17,ATATAATA,0.244 ± 0.015
18,AATTACCA,0.171 ± 0.012
19,AGCACCAG,-0.0554 ± 0.022
20,ATATATAA,0.328 ± 0.032
21,CGTGACTA,0.0126 ± 0.018
22,CACGCGTG,0.376 ± 0.015
23,AATATGGC,0.302 ± 0.044
24,GCGCCTCC,0.111 ± 0.079
25,CACGCTCA,0.0559 ± 0.045

row,Sequence,PBM 8-mer E-score
1,ATATAGGG,0.0694 ± 0.043
2,AAATTCTT,0.0344 ± 0.11
3,AACGAGCC,-0.0314 ± 0.029
4,CTACGTAA,0.0719 ± 0.058
5,GGCACCAA,0.0196 ± 0.084
6,ATGGGATA,0.179 ± 0.02
7,CATTGTCA,-0.0464 ± 0.016
8,GTAAATAC,0.0558 ± 0.018
9,ATAATACG,0.177 ± 0.032
10,CATGGGGA,0.124 ± 0.043
11,CGGTGAAC,0.0144 ± 0.098
12,CATAGTAA,0.159 ± 0.099
13,AACCACGT,0.288 ± 0.032
14,AAAGCGCA,0.18 ± 0.0096
15,AACAATTC,0.166 ± 0.067
16,GGACTATA,0.129 ± 0.085
17,GTTAATCA,0.198 ± 0.048
18,CGACTGCG,-0.11 ± 0.012
19,CCTTTCAC,0.0665 ± 0.067
20,CCCGTAGA,-0.219 ± 0.0027
21,AGCCCGTA,-0.23 ± 0.063
22,CCCATTCC,-0.0919 ± 0.059
23,GCTGTTGA,-0.119 ± 0.013
24,ATCTGTTC,0.11 ± 0.068
25,AACACGTG,0.4615 ± 0.0029

row,Sequence,PBM 8-mer E-score
1,AATTAGTC,0.0516 ± 0.035
2,GACTATAC,0.141 ± 0.068
3,CGCGCCAC,0.0139 ± 0.054
4,CATGCTGA,0.235 ± 0.031
5,CATGTTAG,0.111 ± 0.049
6,GGTATACA,0.145 ± 0.029
7,AATATATG,0.303 ± 0.0091
8,GCCCACCA,0.078 ± 0.038
9,ACACCATC,0.0694 ± 0.0049
10,TACGTGGA,0.0461 ± 0.0044
11,CCATAGCA,0.135 ± 0.0028
12,AGCGTGCG,0.178 ± 0.02
13,ACCGCAAA,-0.161 ± 0.043
14,ATCACGTA,0.00227 ± 0.14
15,TAGTTATA,0.255 ± 0.0097
16,TGGGCCAA,-0.0226 ± 0.046
17,CTTATATA,0.166 ± 0.073
18,GCGCATCA,0.0862 ± 0.011
19,ATGTGTGC,-0.0334 ± 0.049
20,CGAACCTA,-0.123 ± 0.015
21,CTTGCGCC,-0.148 ± 0.036
22,CTACTACA,0.0934 ± 0.18
23,GCTAAACA,-0.106 ± 0.062
24,ATGTAGAG,0.0603 ± 0.063
25,CTGGGCGC,0.0231 ± 0.038

row,Sequence,PBM 8-mer E-score
1,GGGTAAAA,0.146 ± 0.043
2,GATTTTCC,-0.0716 ± 0.0054
3,TGGAACCA,-0.0848 ± 0.06
4,AGATACCC,0.264 ± 0.0095
5,CTATGTGC,0.13 ± 0.017
6,ACCCCTAG,0.0238 ± 0.027
7,AAGACCCC,0.0259 ± 0.047
8,CGACCACC,-0.142 ± 0.0047
9,CAAGTATA,0.142 ± 0.1
10,CGTCTTTA,0.0497 ± 0.034
11,AGTCATAT,0.24 ± 0.015
12,AAAATAAC,0.2 ± 0.041
13,GAACAAAC,0.046 ± 0.051
14,CACATATC,0.223 ± 0.019
15,ATTCGAGC,-0.0718 ± 0.14
16,GTGACTAA,0.0929 ± 0.037
17,GGTATAAA,0.134 ± 0.012
18,ACACAATA,0.247 ± 0.029
19,ACACATGT,0.326 ± 0.044
20,AATTGGGG,0.228 ± 0.06
21,CGCGTGCA,0.263 ± 0.035
22,GCACGCGA,0.0689 ± 0.0054
23,GAAGCGCC,-0.146 ± 0.03
24,ACCCCAGG,-0.135 ± 0.03
25,CCACTATA,0.183 ± 0.0029

row,Sequence,PBM 8-mer E-score
1,ACCCTCCT,-0.0498 ± 0.0072
2,ATACAAAA,0.359 ± 0.0063
3,AATGGGTA,0.0946 ± 0.14
4,GCCACGGC,-0.219 ± 0.036
5,GTACCAAC,-0.0554 ± 0.078
6,AATCACGA,-0.0412 ± 0.011
7,ACTCCCCC,-0.187 ± 0.021
8,GACAGGTC,-0.12 ± 0.088
9,CGTATAAG,0.0589 ± 0.0073
10,GGTTACTA,-0.067 ± 0.092
11,GGGAATGA,0.26 ± 0.057
12,ATTACAGA,-0.0244 ± 0.14
13,AATATAAC,0.203 ± 0.11
14,TAACGAAA,0.0771 ± 0.12
15,CATGCATG,0.382 ± 0.024
16,CTCCTACA,0.0705 ± 0.028
17,ACAATTAT,0.139 ± 0.091
18,AACCCGCC,0.128 ± 0.019
19,CTATTCAG,0.00673 ± 0.056
20,ACACAGAA,0.0709 ± 0.022
21,CTCCCCAC,0.278 ± 0.015
22,CGTTGAAC,-0.0586 ± 0.068
